Measured values as given in the supplement of paper PMC11732987, “Enantioselective OTUD7B fragment discovery through chemoproteomics screening and high-throughput optimisation” (Communications Chemistry, 2025).

Experiments:
Assay in all cases: log2 ratio of Biotin-Ahx-Ub-VS probe labelling (compound/DMSO); higher = less target engagement, active = hit call of the paper (q ≤ 0.05, log2 ratio ≤ -1)
Details in all cases: treatment time: 3 h
[1] = compound: CCC1N(CCc2sccc12)C(=O)CCl
Procedure, shortened: (§1)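 For activity-based profiling, 495 µg portions of HEK293T lysate in Tris/CHAPS/IGEPAL buffer with protease inhibitors were treated in triplicate with compound at 50 or 200 µM or with DMSO for 3 h. A 1 h incubation with Biotin-Ahx-Ub-VS (0.5 µM final) followed, then NeutrAvidin enrichment, LysC and trypsin digestion and diaPASEF LC-MS/MS. The compound/DMSO base-two log ratios were averaged from median-normalised label-free quantities using an unpaired t-test. Proteins needed at least 2 unique peptides to be included.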

[2] = compound: CN1c2ccccc2C(CS1(=O)=O)NC(=O)CCl
Procedure, shortened: as §1

[3] = compound: Cl.ClCC(=O)N1CCc2ncncc2C1
Procedure, shortened: as §1

[4] = compound: Cl.Cn1ncc2C(CCCc12)NC(=O)CCl
Procedure, shortened: as §1

[5] = compound: ClCC(=O)NC1CCOc2ccccc12
Procedure, shortened: as §1

[6] = compound: ClCC(=O)NC1CCCc2ccccc12
Procedure, shortened: (§2)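 In triplicate, 495 µg portions of HEK293T lysate in Tris/CHAPS/IGEPAL buffer with protease inhibitors received compound across a concentration series or vehicle for 3 h, followed by 1 h with 0.5 µM final Biotin-Ahx-Ub-VS. After NeutrAvidin enrichment and LysC/trypsin digestion, the labelled deubiquitinases were measured by diaPASEF LC-MS/MS and quantified label-free in Spectronaut with global-median normalisation. Each value is an average compound-to-vehicle ratio from an unpaired t-test, expressed as log2 and restricted to proteins having two or more unique peptides.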

[7] = compound: ClCC(=O)N[C@@H]1CCCc2ccccc12
Procedure, shortened: as §2

[8] = compound: ClCC(=O)N[C@H]1CCCc2ccccc12
Procedure, shortened: as §2

[9] = compound: CCC1N(CCc2cc(OC)c(Cl)cc12)C(=O)CCl
Procedure, shortened: as §1

[10] = compound: CCCC1N(CCc2cc(OC)c(OC)cc12)C(=O)CCl
Procedure, shortened: as §1

[11] = compound: CN(Cc1cccc(Br)c1)C(=O)CCl
Procedure, shortened: as §1

[12] = compound: CN(Cc1cccc(OCc2ccccc2C)c1)C(=O)CCl
Procedure, shortened: as §1

[13] = compound: CN(Cc1ccccc1)C(=O)CCl
Procedure, shortened: as §1

[14] = compound: COc1ccc(CN(C)C(=O)CCl)cc1
Procedure, shortened: as §1

[15] = compound: COc1cccc(CN(CCCc2ccccc2)C(=O)CCl)c1
Procedure, shortened: as §1

[16] = compound: ClCC(=O)N1CCc2cc(Cl)c(Cl)cc2C1
Procedure, shortened: as §1

[17] = compound: ClCC(=O)N1CCc2nc(ncc2C1)-c1ccccc1
Procedure, shortened: as §1

[18] = compound: ClCC(=O)N1CCc2nocc2C1
Procedure, shortened: as §1

[19] = compound: ClCC(=O)N1CCc2scc(Br)c2C1
Procedure, shortened: as §1

[20] = compound: ClCC(=O)NC(C1CCCC1)c1cccs1
Procedure, shortened: as §1

Measured: log2 ratio of Biotin-Ahx-Ub-VS probe labelling

USP48 (UniProt Q86UV5)
Chain of UniProt Q86UV5 (Q86UV5 whole entry): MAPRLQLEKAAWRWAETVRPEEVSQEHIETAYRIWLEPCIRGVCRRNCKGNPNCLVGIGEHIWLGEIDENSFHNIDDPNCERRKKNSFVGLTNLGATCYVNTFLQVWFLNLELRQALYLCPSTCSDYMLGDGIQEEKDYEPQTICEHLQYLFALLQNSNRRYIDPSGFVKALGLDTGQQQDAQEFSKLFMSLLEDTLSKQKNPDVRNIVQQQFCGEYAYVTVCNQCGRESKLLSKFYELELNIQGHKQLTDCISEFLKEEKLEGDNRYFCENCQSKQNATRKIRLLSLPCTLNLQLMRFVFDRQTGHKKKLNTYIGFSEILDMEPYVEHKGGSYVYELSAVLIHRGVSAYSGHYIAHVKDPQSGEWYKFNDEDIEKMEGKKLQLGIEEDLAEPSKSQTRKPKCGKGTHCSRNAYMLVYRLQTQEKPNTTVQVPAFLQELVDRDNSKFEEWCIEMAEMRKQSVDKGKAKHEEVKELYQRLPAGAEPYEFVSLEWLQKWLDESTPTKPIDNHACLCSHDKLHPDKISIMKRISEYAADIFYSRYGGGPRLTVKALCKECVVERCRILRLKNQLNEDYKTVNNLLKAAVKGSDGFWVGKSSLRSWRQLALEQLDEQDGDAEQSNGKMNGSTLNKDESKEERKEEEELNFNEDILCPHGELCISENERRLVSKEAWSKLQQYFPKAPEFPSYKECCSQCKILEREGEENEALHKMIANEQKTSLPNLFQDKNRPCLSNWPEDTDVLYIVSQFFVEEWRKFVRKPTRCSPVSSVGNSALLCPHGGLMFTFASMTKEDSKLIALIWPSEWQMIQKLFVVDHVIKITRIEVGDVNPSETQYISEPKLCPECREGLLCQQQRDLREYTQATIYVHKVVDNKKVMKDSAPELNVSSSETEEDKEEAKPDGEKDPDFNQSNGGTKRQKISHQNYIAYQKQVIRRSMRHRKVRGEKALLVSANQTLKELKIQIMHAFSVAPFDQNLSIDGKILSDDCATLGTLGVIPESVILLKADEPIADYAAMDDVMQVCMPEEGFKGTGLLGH
inactive: [1]; compound concentration: 50uM 0.0438 | [1]; compound concentration: 200uM -0.229 | [2]; compound concentration: 50uM -0.0584 | [2]; compound concentration: 200uM -0.173 | [3]; compound concentration: 50uM 0.0472 | [3]; compound concentration: 200uM -0.0578 | [4]; compound concentration: 50uM 0.11 | [4]; compound concentration: 200uM -0.141 | [5]; compound concentration: 50uM -0.181 | [5]; compound concentration: 200uM 0.181 | [6]; compound concentration: 0.78uM -0.207 | [6]; compound concentration: 1.56uM -0.126 | [6]; compound concentration: 3.13uM -0.133 | [6]; compound concentration: 6.25uM -0.353 | [6]; compound concentration: 12.5uM -0.196 | [6]; compound concentration: 25uM -0.157 | [6]; compound concentration: 50uM -0.212 | [6]; compound concentration: 100uM -0.103 | [6]; compound concentration: 200uM -0.378 | [7]; compound concentration: 0.78uM -0.118 | [7]; compound concentration: 1.56uM 0.0156 | [7]; compound concentration: 3.13uM -0.424 | [7]; compound concentration: 6.25uM -0.193 | [7]; compound concentration: 12.5uM -0.0735 | [7]; compound concentration: 25uM -0.174 | [7]; compound concentration: 50uM -0.19 | [7]; compound concentration: 100uM -0.106 | [7]; compound concentration: 200uM -0.351 | [8]; compound concentration: 0.78uM -0.189 | [8]; compound concentration: 1.56uM -0.192 | [8]; compound concentration: 3.13uM -0.141 | [8]; compound concentration: 6.25uM -0.00525 | [8]; compound concentration: 12.5uM -0.0911 | [8]; compound concentration: 25uM -0.00111 | [8]; compound concentration: 50uM -0.0046 | [8]; compound concentration: 100uM -0.171 | [8]; compound concentration: 200uM -0.203 | [9]; compound concentration: 50uM -0.171 | [9]; compound concentration: 200uM -0.314 | [10]; compound concentration: 50uM -0.217 | [10]; compound concentration: 200uM -0.148 | [11]; compound concentration: 50uM -0.101 | [11]; compound concentration: 200uM -0.603 | [12]; compound concentration: 50uM -0.235 | [12]; compound concentration: 200uM -0.552 | [13]; compound concentration: 50uM -0.0688 | [13]; compound concentration: 200uM -0.18 | [14]; compound concentration: 50uM -0.0647 | [14]; compound concentration: 200uM -0.237 | [15]; compound concentration: 50uM -0.0292 | [15]; compound concentration: 200uM -0.259 | [16]; compound concentration: 50uM -0.214 | [16]; compound concentration: 200uM -0.0205 | [17]; compound concentration: 50uM -0.173 | [17]; compound concentration: 200uM -0.226 | [18]; compound concentration: 50uM -0.112 | [18]; compound concentration: 200uM -0.324 | [19]; compound concentration: 50uM -0.161 | [19]; compound concentration: 200uM -0.327 | [20]; compound concentration: 50uM -0.234 | [20]; compound concentration: 200uM -0.00963
